Measurements: the supplement of paper PMC8728848
Only a selection was taken, and the strongest signals are over-represented in it overall.

Columns and labels:
Assay in all cases: glycan array binding signal (z-score within array); higher = stronger binding
Settings in all cases: glycan notation: IUPAC condensed, linker removed
[1] = target: Fuc(a1-2)Gal(b1-3)[Fuc(a1-4)]GlcNAc(b1-3)[Gal(b1-4)GlcNAc(b1-6)]Gal(b1-4)Glc
Method in brief: (§1)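 Glycan array data came from 3228 arrays in the Consortium for Functional Glycomics database, and only arrays with an available protein sequence were kept. Glycan names were put into IUPAC-condensed notation, and columns mapping to the same glycan were averaged. The binding signal is a within-array Z-score, averaged across arrays of one protein sequence run at different concentrations or buffers and across linkers. A negative Z-score can be read as non-binding.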

[2] = target: Fuc(a1-2)Gal(b1-4)Glc
Method in brief: as §1

[3] = target: Fuc(a1-2)Gal(b1-4)[Fuc(a1-3)]GlcNAc(b1-3)GalNAc
Method in brief: as §1

[4] = target: Fuc(a1-2)[Gal(a1-4)]Gal(b1-4)GlcNAc
Method in brief: as §1

[5] = target: Fuc(a1-2)[GalNAc(a1-3)]Gal
Method in brief: as §1

[6] = target: Fuc(a1-3)[Gal(b1-4)]GlcNAc(b1-6)GalNAc
Method in brief: as §1

[7] = target: Fuc(a1-3)[GalNAc(b1-4)]GlcNAc
Method in brief: as §1

[8] = target: Gal(a1-3)Fuc(a1-2)Gal(b1-4)GlcNAc(b1-3)[Gal(a1-3)Fuc(a1-2)Gal(b1-4)GlcNAc(b1-6)]GalNAc
Method in brief: as §1

[9] = target: Gal(a1-3)Gal(b1-3)GlcNAc(b1-2)Man(a1-3)[Gal(a1-3)Gal(b1-3)GlcNAc(b1-2)Man(a1-6)]Man(b1-4)GlcNAc(b1-4)GlcNAc
Method in brief: as §1

[10] = target: Gal(a1-3)Gal(b1-4)[Fuc(a1-3)]GlcNAc(b1-2)Man(a1-3)[Gal(a1-3)Gal(b1-4)[Fuc(a1-3)]GlcNAc(b1-2)Man(a1-6)]Man(b1-4)GlcNAc(b1-4)GlcNAc
Method in brief: as §1

[11] = target: Gal(a1-4)Gal(b1-4)Glc
Method in brief: as §1

[12] = target: Gal(b1-3)GlcNAc(b1-6)Gal(b1-4)GlcNAc
Method in brief: as §1

[13] = target: Gal(b1-3)[Fuc(a1-4)]GlcNAc(b1-2)Man(a1-3)[Gal(b1-3)[Fuc(a1-4)]GlcNAc(b1-2)Man(a1-6)]Man(b1-4)GlcNAc(b1-4)GlcNAc
Method in brief: as §1

[14] = target: Gal(b1-4)GlcNAc(b1-2)Man(a1-3)Man(b1-4)GlcNAc(b1-4)GlcNAc
Method in brief: as §1

[15] = target: Gal(b1-4)GlcNAc(b1-2)Man(a1-3)[Gal(b1-4)GlcNAc(b1-2)Man(a1-6)]Man(b1-4)GlcNAc(b1-4)[Fuc(a1-6)]GlcNAc
Method in brief: as §1

[16] = target: Gal(b1-4)GlcNAc(b1-2)Man(a1-6)Man(b1-4)GlcNAc(b1-4)GlcNAc
Method in brief: as §1

[17] = target: Gal(b1-4)GlcNAc(b1-3)[Gal(b1-4)GlcNAc(b1-6)]GalNAc
Method in brief: as §1

[18] = target: Gal(b1-4)GlcNAc(b1-6)[Gal(b1-3)]GalNAc
Method in brief: as §1

[19] = target: Gal3S(b1-4)GlcNAc
Method in brief: as §1

[20] = target: Gal3S(b1-4)[Fuc(a1-3)]Glc
Method in brief: as §1

[21] = target: Gal3S4S(b1-4)GlcNAc
Method in brief: as §1

[22] = target: Gal3S6S(b1-4)GlcNAc
Method in brief: as §1

[23] = target: GalNAc(b1-3)Gal
Method in brief: as §1

[24] = target: Glc(b1-4)Glc
Method in brief: as §1

[25] = target: GlcNAc(a1-4)Gal(b1-4)GlcNAc(b1-3)Gal(b1-4)GlcNAc
Method in brief: as §1

[26] = target: GlcNAc(a1-4)Gal(b1-4)GlcNAc(b1-3)Gal(b1-4)[Fuc(a1-3)]GlcNAc(b1-3)Gal(b1-4)[Fuc(a1-3)]GlcNAc
Method in brief: as §1

[27] = target: GlcNAc(a1-6)Gal(b1-4)GlcNAc
Method in brief: as §1

[28] = target: GlcNAc(b1-6)Gal(b1-4)GlcNAc
Method in brief: as §1

[29] = target: Kdn(a2-3)Gal(b1-3)GalNAc
Method in brief: as §1

[30] = target: Man(a1-2)Man(a1-3)[Man(a1-2)Man(a1-6)]Man
Method in brief: as §1

[31] = target: Man(a1-2)Man(a1-3)[Man(a1-2)Man(a1-6)]Man(a1-6)[Man(a1-2)Man(a1-2)Man(a1-3)]Man
Method in brief: as §1

[32] = target: Man(a1-2)Man(a1-3)[Man(a1-2)Man(a1-6)]Man(a1-6)[Man(a1-2)Man(a1-2)Man(a1-3)]Man(b1-4)GlcNAc(b1-4)GlcNAc
Method in brief: as §1

[33] = target: Man(a1-2)Man(a1-6)[Man(a1-3)]Man(a1-6)[Man(a1-2)Man(a1-2)Man(a1-3)]Man(b1-4)GlcNAc(b1-4)GlcNAc
Method in brief: as §1

[34] = target: Neu5Ac(a2-3)Gal(b1-3)[Neu5Ac(a2-6)]GalNAc
Method in brief: as §1

[35] = target: Neu5Ac(a2-3)Gal(b1-4)GlcNAc(b1-6)[Neu5Ac(a2-3)Gal(b1-3)]GalNAc
Method in brief: as §1

[36] = target: Neu5Ac(a2-6)Gal(b1-4)Glc
Method in brief: as §1

[37] = target: Neu5Ac(a2-6)Gal(b1-4)GlcNAc(b1-2)Man(a1-3)[Man(a1-6)]Man(b1-4)GlcNAc(b1-4)GlcNAc
Method in brief: as §1

B1: Eosinophil cationic protein (ECP) (Homo sapiens), P12724 (protein)
chain: MVPKLFTSQICLLLLLGLMGVEGSLHARPPQFTRAQWFAIQHISLNPPRCTIAMRAINNYRWRCKNQNTFLRTTFANVVNVCGNQSIRCPHNRTLNNCHRSRFRVPLLHCDLINPGAQNISNCTYADRPGRRFYVVACDNRDPRDSPRYPVVPVHLDTTI
B1 was tested, and the “glycan array binding signal (z-score)” value [1] was -0.315, the “glycan array binding signal (z-score)” value [2] was -0.348 and the “glycan array binding signal (z-score)” value [3] was 2.14. The “glycan array binding signal (z-score)” value [4] was -0.421, the “glycan array binding signal (z-score)” value [5] was -0.298 and the “glycan array binding signal (z-score)” value [6] was 2.25. The “glycan array binding signal (z-score)” value [7] was -0.183, the “glycan array binding signal (z-score)” value [8] was 0.494 and the “glycan array binding signal (z-score)” value [9] was 1.32. For the same binder, the “glycan array binding signal (z-score)” value [10] was 2.23, the “glycan array binding signal (z-score)” value [11] was -0.102 and the “glycan array binding signal (z-score)” value [12] was -0.17. The “glycan array binding signal (z-score)” value [13] was 0.007, the “glycan array binding signal (z-score)” value [14] was -0.103 and the “glycan array binding signal (z-score)” value [15] was 0.16. The “glycan array binding signal (z-score)” value [16] was -0.08, the “glycan array binding signal (z-score)” value [17] was -0.091 and the “glycan array binding signal (z-score)” value [18] was -0.081. The “glycan array binding signal (z-score)” value [19] was 0.818, the “glycan array binding signal (z-score)” value [20] was 2.4 and the “glycan array binding signal (z-score)” value [21] was -0.557. The “glycan array binding signal (z-score)” value [22] was 2.7, the “glycan array binding signal (z-score)” value [23] was -0.382 and the “glycan array binding signal (z-score)” value [24] was 0.024. The “glycan array binding signal (z-score)” value [25] was 8.33, the “glycan array binding signal (z-score)” value [26] was 4.18 and the “glycan array binding signal (z-score)” value [27] was 3.15. The “glycan array binding signal (z-score)” value [28] was 0.126, the “glycan array binding signal (z-score)” value [29] was 0.204 and the “glycan array binding signal (z-score)” value [30] was -0.495. The “glycan array binding signal (z-score)” value [31] was -0.174, the “glycan array binding signal (z-score)” value [32] was -0.101 and the “glycan array binding signal (z-score)” value [33] was 0.498. The “glycan array binding signal (z-score)” value [34] was -0.097, the “glycan array binding signal (z-score)” value [35] was -0.004 and the “glycan array binding signal (z-score)” value [36] was 0.151. For the same binder, the “glycan array binding signal (z-score)” value [37] was -0.018.
